In the library only some 2.4% were active in any assay of this set; here they are far more common.
D2 ag-1 = HTS Assay for Allosteric Agonists of the Human D2 Dopamine Receptor: Primary Screen for Agonists. HEK293 T-REx D2 cells, calcium flux agonist mode. 0.53% of 340,000 active. D(2) dopamine receptor (Homo sapiens), P14416. activation, % at 2 µM;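 active = activation over 3 SD above normal in the single-dose calcium agonist read, cut at about 30% in these data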; also: 0% is about no effect
Target sequence (P14416 whole entry, looked up): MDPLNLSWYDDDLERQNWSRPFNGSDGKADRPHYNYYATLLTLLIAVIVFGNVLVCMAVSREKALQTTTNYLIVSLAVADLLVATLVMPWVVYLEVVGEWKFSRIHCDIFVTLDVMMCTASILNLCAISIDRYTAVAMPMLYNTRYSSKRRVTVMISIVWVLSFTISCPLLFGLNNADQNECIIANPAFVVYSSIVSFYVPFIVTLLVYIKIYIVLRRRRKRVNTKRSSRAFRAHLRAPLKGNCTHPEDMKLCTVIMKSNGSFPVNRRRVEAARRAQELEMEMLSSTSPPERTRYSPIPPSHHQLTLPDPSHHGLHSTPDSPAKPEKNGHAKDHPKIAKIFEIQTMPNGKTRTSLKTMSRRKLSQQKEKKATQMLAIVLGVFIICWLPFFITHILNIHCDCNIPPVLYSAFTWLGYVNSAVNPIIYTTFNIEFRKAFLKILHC
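Agonism scored from kinetic calcium signal (1 read/sec, 180 s) following compound pin transfer, after a 10 s baseline. Cells: HEK293 Trex line expressing inducible D2 receptor coupled to calcium, dye-loaded after overnight culture at 30 C.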
D2 antag = HTS Assay for Allosteric Antagonists of the Human D2 Dopamine Receptor: Primary Screen for Antagonists; D(2) dopamine receptor (Homo sapiens), P14416; HEK293 TREx D2 cells, calcium flux, dopamine EC80; inhibition, % at 10 µM; 2% of 340,000 active; AID 485344, 2010; in the data active = inhibition above about 30%; inactive = below that, where a call was filed; also: 0% is about no effect
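Compounds are added to dye-loaded, induced HEK293 T-REx cells coupled to calcium release via D2; after a 3 min kinetic read an EC80 dopamine stimulus is given and fluorescence is recorded for 3 more min.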
D2 ag-2 = Beta-Arrestin HTS for Positive Allosteric Modulators of the Human D2 Dopamine Receptor: Agonists; D(2) dopamine receptor (Homo sapiens), P14416; DiscoveRx PathHunter D2 beta-arrestin, luminescence, 90 min; 100% = 57 uM dopamine signal; activation, % (no concentration beside the values); 0.084% of 360,000 active; in the data active = activation above about 40%; inconclusive = between about 15% and that limit
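Agonist mode: compounds alone added to overnight-plated D2 PathHunter cells for 90 min at 37 C, with 57 uM final dopamine (EC100) defining full response. Beta-arrestin recruitment detected by chemiluminescent reagent, read after 1 h at ambient temperature.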
D2 PAM-1 = HTS Assay for Positive Allosteric Modulators of the Human D2 Dopamine Receptor: Primary Screen for Potentiators | HEK293 T-REx D2, calcium flux, EC20 dopamine potentiation | potentiation, % at 10 µM | 0.34% of 340,000 active;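 active = potentiation over 3 SD above the plate norm, cut at about 30% in these data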; also: 0% is about no effect
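Primary screen. Calcium kinetics in induced HEK293 T-REx D2 cells: compound pre-addition 180 s, EC20 dopamine, 180 s more.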
D2 PAM-2 = Beta-Arrestin HTS for Positive Allosteric Modulators of the Human D2 Dopamine Receptor: Potentiators; potentiation, % (test concentration not listed); DiscoveRx D2 beta-arrestin cells, luminescence, 90 min; 100% = 57 uM dopamine signal; D(2) dopamine receptor (Homo sapiens), P14416; 0.23% of 360,000 active; in the data active = potentiation above about 50%; inconclusive = mostly about 30% to 49%
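D2 cells co-treated with compound plus 50 nM dopamine (EC20) for 90 min at 37 deg C to detect potentiation. Beta-arrestin recruitment was read as enzyme-fragment luminescence after 1 h at ambient temperature. Full response was set by 57 uM dopamine.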
Numbers without * were called inactive; ? = inconclusive; / = no result given.

SMILES	D2 ag-1	D2 antag	D2 ag-2	D2 PAM-1	D2 PAM-2
CCc1ccc(-c2nc(CS(=O)CC(=O)NCCCN3CCC(C)CC3)c(C)o2)cc1 (configuration not stated)	0	30*	-7	-9	-24
O=C(Nc1cccc(C(=O)N2CCOCC2)c1)C1CC1	/	/	-2	/	-4
COc1ccc(CCNC(=O)C(=O)NCC(c2cccs2)S(=O)(=O)c2ccccc2)cc1 (configuration not stated)	1	/	/	4	/
O=C(NC1CC2CCCC(C1)N2Cc1ccccc1)c1cccc(Cl)c1 (configuration not stated)	-1	90*	0	-38	-16
CCOc1ccc(CN(C)CC(=O)Nc2ccc3c(c2)CCC3)cc1OC	2	30*	-1	-2	-9
Cc1cc(OC(C)C(=O)NC2CCN(Cc3ccccc3)CC2)c2c(C)cc(=O)oc2c1 (configuration not stated)	-1	73*	3	-19	-33
C=C(C)Cn1c(=O)c2c(nc3n2CCN3c2ccc(CC)cc2)n(C)c1=O	-1	/	/	6	/
COC(=O)C1C(c2ccccc2)C(C(=O)N2CCN(C)CC2)C1c1ccccc1 (configuration not stated)	0	33*	-3	1	8
CCN1C(=O)C(CC(=O)Nc2ccc(OC)cc2)N(CCCN2CCN(c3ccc(F)cc3)CC2)C1=S (configuration not stated)	-1	57*	14	/	7
O=C(Cn1cc(S(=O)(=O)Cc2ccc(F)cc2)c2ccccc21)NCc1ccccc1	1	/	/	-6	/
COc1cccc2c1cc1c(=O)n(CC(=O)N3CCN(c4ccc(Cl)cc4)CC3)nc(C)n12	0	/	/	-3	/
CC1OC(O[C@H]2CC[C@]3(C)C4C=C[C@]56OC[C@@]7(CC[C@@H](C)[C@H](C)C75)[C@H](O)C[C@@]6(C)[C@]4(C)CC[C@H]3C2(C)C)C(OC2OC(CO)C(O)C(O)C2OC2OCC(O)C(O)C2O)C(O)C1O (some centres not stated)	43*	35*	/	-14	/
Cc1ccc(CN2CC[C@H]3C=CCc4cccc(c43)C2)cc1	0	57*	7	-13	-18
COc1ccc(N=C2S/C(=C\c3cc(C)n(C)c3C)C(=O)N2CC(C)C)cc1	0	13	-8	11	-8
Cc1ccc(NC(=O)Cc2nnc(SCC(=O)NC3CCCC3)n2C)cc1C	-1	31*	-5	19	-6
CCc1ccccc1NC(=O)C(C)n1nc(-c2ccc(C)c(C)c2)ccc1=O (configuration not stated)	8	/	/	19	/
Cn1c(-c2ccccc2)c(C(=O)CCl)c2ccccc21	-1	0	4	39*	-9
O=C(NCc1ccccc1CN1CCCC1)c1ccc(OCc2cscn2)cc1	1	35*	-2	-7	-3
O=C(NCC(c1ccc(Cl)cc1)N1CCCCC1)c1ccccc1F (configuration not stated)	-1	/	/	-18	/
CCN1CCN(c2ccc(S(=O)(=O)N3CCCCC3)cc2NC(=O)c2ccc([N+](=O)[O-])s2)CC1	1	10	?	1	74*
COc1ccc(-n2nc(C(=O)N3CCCC(C)C3)c3c4ccccc4n(C)c3c2=O)cc1 (configuration not stated)	0	/	/	2	/
COc1ccc2sc(N(CCN(C)C)C(=O)/C=C/c3cccs3)nc2c1	0	36*	3	-23	-17
COc1cc(/C=C(\C#N)c2nc3ccccc3[nH]2)cc(OC)c1O	36*	9	12	-2	5
Cc1cccc(Nc2nc(-c3ccccc3)c3cc(C)ccc3n2)c1	/	/	/	-2	/
COc1cc(OC)cc(C(=O)N[C@H](C(=O)OCn2nnc3ccccc3c2=O)C(C)C)c1	-1	-12	-4	31*	-7
COc1cccc(CN2CC(C(=O)NCc3cccc(Cl)c3)CCC2=O)c1 (configuration not stated)	1	-5	4	-9	0
Cn1c(=O)c(NCCO)c2c3c(cccc31)C(=O)c1ccccc1-2	126*	82*	-4	-26	-8
O=C(CCc1ccccc1)NNC(=O)Nc1ccccc1	-1	44*	3	-5	-5
COC(=O)CCN1CCC(c2cc(-c3cccc(C(F)(F)F)c3)n[nH]2)CC1	1	-27	-3	-9	-10
